D2 antagonist: antagonists of human D2 dopamine receptor; HEK293 TREx D2 cells, calcium flux, dopamine EC80; 340,000 tested, 2% active; P14416; inhibition, % at 10 µM; in the data active = inhibition above about 30%; inactive = below that, where a call was filed
Target sequence (P14416 whole entry, looked up): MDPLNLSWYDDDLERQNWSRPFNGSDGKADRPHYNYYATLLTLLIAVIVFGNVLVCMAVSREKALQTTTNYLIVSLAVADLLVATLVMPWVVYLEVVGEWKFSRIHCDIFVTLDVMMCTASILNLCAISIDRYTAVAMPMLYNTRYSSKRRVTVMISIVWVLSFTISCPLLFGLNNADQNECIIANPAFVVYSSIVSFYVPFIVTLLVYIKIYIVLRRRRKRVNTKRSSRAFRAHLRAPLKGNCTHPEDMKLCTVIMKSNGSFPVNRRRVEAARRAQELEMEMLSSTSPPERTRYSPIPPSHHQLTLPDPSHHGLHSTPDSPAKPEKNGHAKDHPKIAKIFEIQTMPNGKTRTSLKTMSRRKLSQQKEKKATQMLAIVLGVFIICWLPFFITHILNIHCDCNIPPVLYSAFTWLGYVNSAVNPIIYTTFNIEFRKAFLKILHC
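In this primary screen, negative modulation is detected by tracking calcium flux after an EC80 dopamine challenge in inducible HEK293 T-REx D2 cells preexposed to test compound for 180 s.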
D2 ag-1: D2 dopamine receptor (human) agonism; P14416; HEK293 T-REx D2 cells, calcium flux agonist mode; activation, % at 2 µM; 340,000 tested, 0.53% active; AID 485358;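 active = activation over 3 SD above normal in the single-dose calcium agonist read, cut at about 30% in these data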
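Tetracycline-induced HEK293 T-REx cells with force-coupled D2 receptor, plated overnight at 30 C, loaded with no-wash calcium dye. After a 10 s baseline, compound was pin-added and calcium flux read kinetically for 180 s; calcium rises flagged agonists.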
D2 PAM-1: potentiates the human D2 dopamine receptor allosterically | potentiation, % (test concentration not listed) | DiscoveRx D2 beta-arrestin cells, luminescence, 90 min; 100% = 57 uM dopamine signal | 360,000 tested, 0.23% active | AID 624464 | P14416; in the data active = potentiation above about 50%; inconclusive = mostly about 30% to 49%
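PathHunter beta-arrestin assay in DiscoveRx D2 cells. Compounds were added with an EC20 of dopamine (50 nM final) for 90 min at 37 deg C. Luminescence was read 1 h after detection reagent, with 57 uM dopamine as the EC100 control.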
D2 PAM-2: D2 dopamine receptor (human) potentiation; HEK293 T-REx D2, calcium flux, EC20 dopamine potentiation; AID 485347; P14416; potentiation, % at 10 µM; 340,000 tested, 0.34% active;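 active = potentiation over 3 SD above the plate norm, cut at about 30% in these data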
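Using a no-wash calcium dye in inducible, force-coupled HEK293 Trex cells expressing D2, we tracked fluorescence each second for 180 s after compound, then for 180 s after EC20 dopamine to detect augmented signalling.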
D2 ag-2: human D2 receptor agonism in beta-arrestin assay. DiscoveRx PathHunter D2 beta-arrestin, luminescence, 90 min; 100% = 57 uM dopamine signal. activation, % (concentration not given with the values). 360,000 tested, 0.084% active. AID 624465; in the data active = activation above about 40%; inconclusive = between about 15% and that limit
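DiscoveRx PathHunter D2 beta-arrestin cells (2,100/well) attached overnight, then compound-stimulated 90 min at 37 C in HBSS/10 mM HEPES/0.1% Tween-20 buffer; beta-galactosidase complementation read by luminescence after 1 h at ambient temperature. Dopamine 57 uM final (EC100) as control.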
Each line names hits and unclear results; the compound was inactive in the other large screens. Only some compounds are listed: those with a hit (about 2.4% of all), similar ones and a draw of the others.

Cc1nnc(N/N=C/c2c(Cl)cccc2Cl)n1N	none
COc1ccc(NC(=O)c2cc(-c3ccccc3Cl)on2)cc1	none
CN(CC(=O)Nc1ccccc1Cl)C(=O)COC(=O)c1nc(Cl)ccc1Cl	none
CCCCC(=O)Nc1nc2c(s1)COc1ccccc1-2	D2 antagonist 52.4
CCOC(=O)C1CCCN(Cc2nc(Cc3cccc(F)c3)no2)C1 (configuration not stated)	none
C=CCN1C2CCCC1CC(NC(=O)Nc1cccc(C(C)=O)c1)C2 (configuration not stated)	D2 antagonist 33
CCCCn1nnc(NC(=O)c2ccc(-c3ccccc3[N+](=O)[O-])o2)n1	D2 antagonist 52
CNC(=O)c1ccc(-c2cc3onc(-c4ccccc4)c3c(=O)n2C)cc1	none (no result: D2 antagonist, D2 ag-1, D2 PAM-2)
CCCCn1c(N)c(N(CCC(C)C)C(=O)c2cccc(N3C(=O)c4ccccc4C3=O)c2)c(=O)[nH]c1=O	none (no result: D2 antagonist, D2 ag-1, D2 PAM-2)
COc1ccc(-n2nc([N+](=O)[O-])c(=NCc3cccnc3)n2O)cc1	D2 PAM-1 inconclusive, D2 ag-2 inconclusive
Cc1ccccc1C(=O)NC1CCN(C(=O)NC2CCCCC2)CC1	none
Cc1ccccc1NC(=O)CC1SCCNC1=O (configuration not stated)	D2 antagonist 45
COc1ccc(S(=O)(=O)N2CCOCC2)cc1NC(=O)COc1ccccc1OC	none
COc1ccc(C(=O)NC2CCN(S(=O)(=O)c3ccccc3F)CC2)cc1	D2 antagonist 33
COc1cc(CNCc2cc(OC)c(OC)c(OC)c2)cc(OC)c1	D2 antagonist 30
COc1cc(/C=C/C(=O)O)cc(OC)c1	none
CC(OC(=O)c1nccnc1N)C(=O)Nc1ccc(S(=O)(=O)N2CCCC2)cc1 (configuration not stated)	none
N#Cc1ccc(C23CC4(C2)[C@H](CN(P(=O)(c2ccccc2)c2ccccc2)[C@@H]4c2ccccc2)C3c2ccc(Cl)nc2)cc1 (some centres not stated)	none (no result: D2 antagonist, D2 ag-1)
O=C(CC1SCCNC1=O)Nc1cc(Cl)cc(Cl)c1 (configuration not stated)	none (no result: D2 antagonist, D2 ag-1, D2 PAM-2)
CC(NC(=O)CNC(=O)c1sc2ccccc2c1Cl)c1cccnc1 (configuration not stated)	none
O=C(CCN1CCc2ccccc2C1)Nc1ccccc1	D2 antagonist 57
O=C(c1ccc(=O)[nH]c1)N1CCN(S(=O)(=O)c2ccccc2)CC1	D2 antagonist 30.9
CCC1(C)SC(NC(C)=O)=NN1C(C)=O (configuration not stated)	none
CCOC(=O)C(C(=O)OCC)C(Nc1cccc(Br)c1)c1ccccc1 (configuration not stated)	none
COCCCNC(=O)c1ccc(CS(=O)(=O)c2ccccc2OC)o1	D2 antagonist 33
CNC(=S)N1N=C(c2ccc(OC)cc2)CC1c1ccccc1Cl (configuration not stated)	D2 antagonist 33
Clc1ccc(CN2CCC(c3ccccc3)CC2)cc1	D2 antagonist 85
CCOc1ccc(-c2nnn(CC(=O)NCc3ccc(C)cc3)n2)cc1	none (no result: D2 PAM-2)
O=C(CC1SC(N2CCCCC2)=NC1=O)Nc1cccc(C(F)(F)F)c1 (configuration not stated)	D2 antagonist 79
COc1ccccc1C(=O)COC(=O)Cc1n[nH]c(=O)c2ccccc12	none (no result: D2 antagonist, D2 ag-1)
CCC(C)[C@H](NC(=O)N1CCn2c1nc1ccccc12)C(=O)NCc1ccccc1 (some centres not stated)	D2 PAM-2 32
COC(=O)C(Cc1ccccc1)NC(=O)CCNC(=O)c1ccc(Br)cc1 (configuration not stated)	D2 PAM-2 40 (no result: D2 antagonist, D2 ag-1)
O=C(NC1CC2CCC(C1)N2Cc1ccccc1)c1ccccc1Cl (configuration not stated)	D2 antagonist 75
COc1ccc(Cl)cc1NC(=O)C(C)N1CCN(c2ccccn2)CC1 (configuration not stated)	D2 ag-1 31.3
COc1cccc(C(=O)N2CCC(CCC(=O)Nc3cccc(C)c3)CC2)c1	none
CCN(CC)CCOc1nnc(-c2ccc(OC)cc2)c2ccccc12	none
CC(=O)Nc1ccc(C(=O)Nc2ccc(S(=O)(=O)N3CCOCC3)cc2)cc1	none
OC(CN1CCN(Cc2ccc3c(c2)OCO3)CC1)c1c[nH]c2ccccc12 (configuration not stated)	none
O=C(c1ccco1)N1N=C2CCCCCC2C1(O)C(F)(F)F (configuration not stated)	D2 PAM-2 32
COc1cc(NC(=O)c2ccccc2OCc2ccccc2)cc(OC)c1OC	D2 PAM-1 55.6
CCN1C(=O)c2cccc3c(N)ccc(c23)C1=O	D2 antagonist 61, D2 ag-1 151
O=C1CCC(C(=O)N2CCC(CCO)CC2)CN1Cc1ccc(Cl)cc1 (configuration not stated)	none
CON/C=C(\C=Nc1ccccc1)c1ncc(C(F)(F)F)cc1Cl	D2 PAM-2 34.4
O=C(CCN1CCN(C/C=C/c2ccccc2)CC1)Nc1ccccc1F	none
O=C(NC1CCCCC1)C(c1ccc(Cl)cc1)N1CCC2(CC1)OCCO2 (configuration not stated)	none
COc1cc(OC)cc(C(=O)NC(=S)N2CCCCC2c2cccnc2)c1 (configuration not stated)	D2 antagonist 40.7
O=C(COc1ccc(Br)cc1)NCCNC(=O)c1ccncc1	D2 antagonist 47
Cc1sc2ncnc(NCC(c3ccco3)N3CCCC3)c2c1C (configuration not stated)	D2 antagonist 32
CC1(C)Cc2c(c(N3CCOCC3)nc3sc(C#N)c(N)c23)CS1	D2 antagonist 38
COc1cc(/C=C2\SC(=S)N(NC(=O)c3ccc(O)cc3)C2=O)ccc1O	D2 ag-1 36
NC(=O)C1(N2CCCCC2)CCN(C(=O)c2ccc(C#CC3(O)CCCCC3)cc2)CC1	none
CC(C)(C)C(=O)N1CCN(c2ccc(Cl)cc2[N+](=O)[O-])CC1	none
COC(=O)c1c(C#N)c(N)nc2c1CCCC2	none
O=C(N1CCCCCC1)N1CCN(S(=O)(=O)c2ccccc2)CC1	none
O=C(CCN1C(=O)/C(=C/c2ccc(F)cc2)SC1=S)NC1C=CS(=O)(=O)C1 (configuration not stated)	D2 PAM-2 56
O=S(=O)(N/N=C/c1ccc(N2CCOCC2)cc1)c1ccc(Br)cc1	D2 PAM-2 31
CCCCOC(=O)C1=C(C)NC(=O)NC1c1ccc([N+](=O)[O-])s1 (configuration not stated)	D2 PAM-1 58
COc1ccc(CCn2c(O)c(C3=c4ccccc4=NC3=O)sc2=S)cc1OC	none
CCOC(=O)C1CCCN(C(=S)NC2CCCCC2)C1 (configuration not stated)	none (no result: D2 antagonist, D2 ag-1, D2 PAM-2)
CCCn1c(=O)sc2cc(NC(=O)c3ccccc3Cl)ccc21	none (no result: D2 antagonist, D2 PAM-1, D2 ag-2)
CCOc1ccc(N2CC(O)(c3ccc(F)cc3)[N+]3=C2CCCC3)cc1 (configuration not stated)	D2 antagonist 30
COc1ccc(CN2CCNC(=O)C2CC(=O)NC2CCCC2)c(OC)c1 (configuration not stated)	D2 PAM-2 106.8
Cc1cccc(Cn2cccc2CNS(=O)(=O)c2ccc(Br)cc2)c1	none (no result: D2 antagonist, D2 PAM-1, D2 ag-2)
CN(Cc1ccc(F)cc1)C(=O)c1cc(COc2ccc(-n3cncn3)cc2)on1	D2 PAM-1 67
COc1ccc(C)cc1NC(=O)CSc1nc2ccccc2nc1N1CCCCC1	none

Source: PubChem BioAssay (National Center for Advancing Translational Sciences (NCATS))
